# Measurements: the supplement of paper PMC8728848
# The full list was thinned out, with the strongest signals kept by preference.
# B1: Siglec-9 (Homo sapiens), Q9Y336 (protein)
# chain: MLLLLLPLLWGRERAEGQTSKLLTMQSSVTVQEGLCVHVPCSFSYPSHGWIYPGPVVHGYWFREGANTDQDAPVATNNPARAVWEETRDRFHLLGDPHTKNCTLSIRDARRSDAGRYFFKMEKGSIKWNYKHHRLSVNVTALTHRPNILIPGTLESGCPQNLTCSVPWACEQGTPPMISWIGTSVSPLDPSTTRSSVLTLIPQPQDHGTSLTCQVTFPGASVTTNKTVHLNVSYPPQNLTMTVFQGDGTVSTVLGNGSSLSLPEGQSLRLVCAVDAVDSNPPARLSLSWRGLTLCPSQPSNPGVLELPWVHLRDAAEFTCRAQNPLGSQQVYLNVSLQSKATSGVTQGVVGGAGATALVFLSFCVIFVVVRSCRKKSARPAAGVGDTGIEDANAVRGSASQGPLTEPWAEDSPPDQPPPASARSSVGEGELQYASLSFQMVKPWDSRGQEATDTEYSEIKIHR
# Assays:
# Experiment in all cases: glycan array binding signal (z-score within array); higher = stronger binding
# Conditions in all cases: glycan notation: IUPAC condensed, linker removed; mutation: R120K
# [1] = molecular target: Fuc(a1-2)Gal(b1-3)GlcNAc(b1-3)GalNAc
# Outline: (§1)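 The Consortium for Functional Glycomics database supplied 3228 glycan arrays, of which those lacking an available protein sequence were dropped. The binding signal, a within-array Z-score, was averaged across arrays of the same protein sequence and across linkers. Negative scores can be read as non-binding.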
# [2] = molecular target: Fuc(a1-2)Gal(b1-3)[Fuc(a1-4)]GlcNAc(b1-2)Man(a1-3)[Fuc(a1-2)Gal(b1-3)[Fuc(a1-4)]GlcNAc(b1-2)Man(a1-3)]Man(b1-4)GlcNAc(b1-4)GlcNAc
# Outline: as §1
# [3] = molecular target: Fuc(a1-2)Gal(b1-4)Fuc(a1-3)]GlcNAc(b1-2)Man(a1-3)[Fuc(a1-2)Gal(b1-4)[Fuc(a1-3)]GlcNAc(b1-2)Man(a1-6)]Man(b1-4)GlcNAc(b1-4)GlcNAc
# Outline: as §1
# [4] = molecular target: Fuc(a1-2)Gal(b1-4)GlcNAc(b1-3)Gal(b1-4)GlcNAc(b1-2)Man(a1-3)[Fuc(a1-2)Gal(b1-4)GlcNAc(b1-3)Gal(b1-4)GlcNAc(b1-2)Man(a1-6)]Man(b1-4)GlcNAc(b1-4)GlcNAc
# Outline: as §1
# [5] = molecular target: Fuc(a1-2)Gal(b1-4)[Fuc(a1-3)]GlcNAc
# Outline: as §1
# [6] = molecular target: Fuc(a1-2)Gal6S(b1-3)GlcNAc6S
# Outline: as §1
# [7] = molecular target: Fuc(a1-2)[Gal(a1-3)]Gal(b1-3)GlcNAc(b1-2)Man(a1-3)[Fuc(a1-2)[Gal(a1-3)]Gal(b1-3)GlcNAc(b1-2)Man(a1-6)]Man(b1-4)GlcNAc(b1-4)[Fuc(a1-6)]GlcNAc
# Outline: as §1
# [8] = molecular target: Fuc(a1-2)[Gal(a1-3)]Gal(b1-4)GlcNAc(b1-3)[Fuc(a1-2)[Gal(a1-3)]Gal(b1-4)GlcNAc(b1-6)]GalNAc
# Outline: as §1
# Fuc(a1-3)GlcNAc = molecular target: Fuc(a1-3)GlcNAc
# Outline: as §1
# [9] = molecular target: Fuc(a1-3)[Gal(b1-4)]GlcNAc(b1-3)Gal(b1-3)[Fuc(a1-4)]GlcNAc
# Outline: as §1
# Fuc(a1-4)GlcNAc = molecular target: Fuc(a1-4)GlcNAc
# Outline: as §1
# [10] = molecular target: Gal(a1-3)Gal(b1-3)GlcNAc(b1-2)Man
# Outline: as §1
# [11] = molecular target: Gal(a1-3)Gal(b1-4)[Fuc(a1-3)]GlcNAc(b1-2)Man(a1-3)[Gal(a1-3)Gal(b1-4)[Fuc(a1-3)]GlcNAc(b1-2)Man(a1-6)]Man(b1-4)GlcNAc(b1-4)GlcNAc
# Outline: as §1
# [12] = molecular target: Gal(b1-3)GlcNAc(b1-2)Man(a1-3)[Gal(b1-3)GlcNAc(b1-2)Man(a1-6)]Man(b1-4)GlcNAc(b1-4)[Fuc(a1-6)]GlcNAc
# Outline: as §1
# Gal(b1-4)Gal = molecular target: Gal(b1-4)Gal
# Outline: as §1
# [13] = molecular target: Gal(b1-4)GlcNAc(b1-3)Gal(b1-3)GalNAc
# Outline: as §1
# [14] = molecular target: Gal(b1-4)GlcNAc(b1-3)Gal(b1-4)GlcNAc(b1-2)Man(a1-3)[Gal(b1-4)GlcNAc(b1-3)Gal(b1-4)GlcNAc(b1-2)Man(a1-6)]Man(b1-4)GlcNAc(b1-4)[Fuc(a1-6)]GlcNAc
# Outline: as §1
# [15] = molecular target: Gal(b1-4)GlcNAc(b1-3)Gal(b1-4)GlcNAc(b1-3)Gal(b1-4)GlcNAc(b1-3)Gal(b1-4)GlcNAc(b1-2)[Gal(b1-4)GlcNAc(b1-3)Gal(b1-4)GlcNAc(b1-3)Gal(b1-4)GlcNAc(b1-3)Gal(b1-4)GlcNAc(b1-6)]Man(a1-6)[Gal(b1-4)GlcNAc(b1-3)Gal(b1-4)GlcNAc(b1-3)Gal(b1-4)GlcNAc(b1-3)Gal(b1-4)GlcNAc(b1-2)Man(a1-3)]Man(b1-4)GlcNAc(b1-4)[Fuc(a1-6)]GlcNAc
# Outline: as §1
# [16] = molecular target: Gal(b1-4)GlcNAc(b1-3)GalNAc
# Outline: as §1
# [17] = molecular target: Gal(b1-4)GlcNAc(b1-6)GalNAc
# Outline: as §1
# Gal(b1-4)GlcNAc6P = molecular target: Gal(b1-4)GlcNAc6P
# Outline: as §1
# Gal3S(b1-3)GlcNAc = molecular target: Gal3S(b1-3)GlcNAc
# Outline: as §1
# GalNAc3S(b1-4)GlcNAc = molecular target: GalNAc3S(b1-4)GlcNAc
# Outline: as §1
# GalNAc3S(b1-4)GlcNAc3S = molecular target: GalNAc3S(b1-4)GlcNAc3S
# Outline: as §1
# [18] = molecular target: GalNAc3S(b1-4)[Fuc(a1-3)]GlcNAc
# Outline: as §1
binder,measurement,setting,value
B1,glycan array binding signal (z-score),[1],-0.33
same,glycan array binding signal (z-score),[2],2.09
same,glycan array binding signal (z-score),[3],6.8
same,glycan array binding signal (z-score),[4],-0.282
same,glycan array binding signal (z-score),[5],-0.297
same,glycan array binding signal (z-score),[6],2.46
same,glycan array binding signal (z-score),[7],1.14
same,glycan array binding signal (z-score),[8],5.67
same,glycan array binding signal (z-score),Fuc(a1-3)GlcNAc,-0.568
same,glycan array binding signal (z-score),[9],-0.304
same,glycan array binding signal (z-score),Fuc(a1-4)GlcNAc,2.96
same,glycan array binding signal (z-score),[10],0.513
same,glycan array binding signal (z-score),[11],3.77
same,glycan array binding signal (z-score),[12],-0.25
same,glycan array binding signal (z-score),Gal(b1-4)Gal,1.95
same,glycan array binding signal (z-score),[13],0.236
same,glycan array binding signal (z-score),[14],-0.136
same,glycan array binding signal (z-score),[15],-0.342
same,glycan array binding signal (z-score),[16],-0.357
same,glycan array binding signal (z-score),[17],0.335
same,glycan array binding signal (z-score),Gal(b1-4)GlcNAc6P,0.464
same,glycan array binding signal (z-score),Gal3S(b1-3)GlcNAc,-0.347
same,glycan array binding signal (z-score),GalNAc3S(b1-4)GlcNAc,-0.59
same,glycan array binding signal (z-score),GalNAc3S(b1-4)GlcNAc3S,-0.23
same,glycan array binding signal (z-score),[18],-0.228
